# From PubChem
# TRHR enhancer: allosterically enhances the human TRH receptor; P34981; TRHR cells, fluo-8 calcium fluorescence, EC20 TRH enhancement; enhancement, % at 2 µM; 0.66% of 360,000 active; in the data active means enhancement above about 30%; further: 0% is about no effect
#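 Enhancer read-out: after compound pinning and an initial kinetic agonist-mode read, an EC20 of TRH (10 nM final) was injected and fluo-8 calcium signal (Ex 480/Em 530) followed at 1 s/cycle for 100 cycles in TRHR-expressing cells.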
# D1 agonist: agonists of human D1 dopamine receptor; P21728; HEK293 T-REx D1 cells, calcium flux, agonist mode; activation, % at 2 µM; 1% of 360,000 active; AID 504660; further: 0% is about no effect
# Target sequence (P21728 whole entry, looked up): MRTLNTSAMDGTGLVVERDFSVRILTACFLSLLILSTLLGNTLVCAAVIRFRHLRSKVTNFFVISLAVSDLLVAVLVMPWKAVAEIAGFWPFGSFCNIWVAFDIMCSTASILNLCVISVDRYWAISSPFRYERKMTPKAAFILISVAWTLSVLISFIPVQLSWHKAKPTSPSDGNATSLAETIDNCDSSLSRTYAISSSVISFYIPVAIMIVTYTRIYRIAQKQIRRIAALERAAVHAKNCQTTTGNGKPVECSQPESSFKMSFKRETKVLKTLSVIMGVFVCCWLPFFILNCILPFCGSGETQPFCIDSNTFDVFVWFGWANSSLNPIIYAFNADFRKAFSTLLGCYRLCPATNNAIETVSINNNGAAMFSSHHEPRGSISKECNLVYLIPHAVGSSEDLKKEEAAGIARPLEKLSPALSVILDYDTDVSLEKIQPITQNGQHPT
#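 Agonism was scored from calcium flux recorded over 180 s (1 read/s) after pintool compound addition, following a 10-cycle baseline. Cells were inducible force-coupled HEK293 TREx D1, plated overnight at 30 C and loaded with no-wash calcium dye.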
# D1 antagonist: human D1 dopamine receptor antagonism; activity change, negative = inhibition, % at 10 µM; 3.2% of 360,000 active; HEK293 TREx D1 cells, calcium flux, dopamine EC80; stronger effect = lower value; P21728; in the data active means activity change below about -30%; further: on the % scale 0 is the no-effect control and ±100 the full control effect
#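 Allosteric or orthosteric antagonism assessed as attenuation of the calcium response to EC80 dopamine, added 180 s after compound, in induced HEK293 Trex D1 cells loaded with no-wash calcium dye.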
# D1 potentiator: potentiators of human D1 dopamine receptor | HEK293 TREx D1 cells, calcium flux, dopamine EC20 potentiation | AID 504651 | potentiation, % at 10 µM | 0.036% of 360,000 active | P21728; in the data active means potentiation above about 30%; further: 0% is about no effect
# TRHR ag: agonists of human TRH receptor. TRHR cells, calcium flux fluo-8, FDSS agonist mode. 0.18% of 360,000 active. AID 493084. activation, % at 2 µM. P34981; further: 0% is about no effect
#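 Steps: seed TRHR cells overnight; add fluo-8 no-wash Ca dye, RT 30 min–1.5 h; record 10 s baseline; pin-transfer compounds; monitor fluorescence 1 cycle/s for the agonist window. Calcium increases flag candidate agonists.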
# An asterisk follows results filed as active; · = not tested or not shown. Rows were chosen to be rich in hits. Some 4.6% of all compounds tested hit in one or more screens of this group. Unless noted, no stated cut-off is given here; in the data, active means activation above about 30%; inactive means the rest.
SMILES,TRHR enhancer,D1 agonist,D1 antagonist,D1 potentiator,TRHR ag
Cc1ccc(N2C(=O)CSC2c2c(F)cccc2Cl)cc1 (stereo unspecified),-7,4,-9,-4,0
CCOC(=O)N1CCN(C(=O)CSCc2nc(-c3ccccc3F)oc2C)CC1,3,7,-44*,5,0
CCCOc1ccc(C2CC(=O)Nc3c2c(=O)n(C)c(=O)n3C)cc1OC (stereo unspecified),15,3,13,-2,0
Cc1nc(NCCCn2ccnc2)c2ccccc2n1,-8,1,-1,-9,0
CC(C)(C)C(=O)N1CCN(c2ccc(NC(=O)c3ccc4c(c3)OCCO4)cc2)CC1,-4,5,-30*,-4,1
CC(C)(C)c1ccc(C(=O)COC(=O)CN2C(=O)NC3(CCCC3)C2=O)cc1,16,7,-31*,-3,-3
COc1ccc(-c2c(C)nn(Cc3ccccc3)c2N)cc1,30*,1,-9,1,0
CC(C)C(=O)OCc1cc(=O)n2nc(C3CC3)sc2n1,-7,4,-6,-1,1
COc1ccccc1NS(=O)(=O)c1cccc(C(=O)N/N=C/c2c(CO)cnc(C)c2O)c1,-3,13,-30*,-7,16
CCOc1ccc(CNc2ccc(N3CCOCC3)c(C(=O)O)c2)cc1,-3,4,-56*,-11,0
Cc1ccc2ncccc2c1NS(=O)(=O)c1ccccc1,15,4,-4,-6,-1
CC1CN(C(=O)N2c3ccccc3Sc3ccccc32)CC(C)O1 (stereo unspecified),2,2,-33*,-14,1
Cc1ccc2nc(-c3ccccc3)cc(C(=O)NNC(=O)c3csc(N4CCOCC4)n3)c2c1,2,2,12,4,0
Cc1cc(C)c2nc(N3CCCC(C(=O)NCCCN4CCOCC4)C3)sc2c1 (stereo unspecified),-5,0,1,-4,0
O=CNCc1nc2ccccc2n1CCCc1ccccc1,-2,23,10,-3,0
CCCCCn1c(-c2ccc(OC)c(OC)c2)nc2ccccc21,5,57*,-47*,-3,-1
CC(C)(C)CC(C)(C)NC(=O)Nc1cccc([N+](=O)[O-])c1,-9,18,-41*,-8,0
NC(N)=NS(=O)(=O)c1ccc(NC(=S)NC(=O)/C=C/c2ccccc2)cc1,0,0,0,3,1
Cc1cc(NC(=O)CSc2ncnc3sc(C)c(C)c23)no1,-5,3,12,0,1
COCC(=O)N1CCC(Oc2ccc(C(=O)N3CCSCC3)cc2)CC1,23,2,6,10,0
CC(NC(=O)c1ccccc1Cl)c1nnc(SCC(=O)Nc2ccc(C(=O)O)cc2)n1C (stereo unspecified),6,0,8,-8,0
COCCNC(=O)c1ccc2c(c1)S(=O)(=O)c1cc(Cl)ccc1C2=O,2,0,-17,-2,1
O=C(CN(C1CCCCC1)S(=O)(=O)c1ccc(Cl)cc1)NCc1cccnc1,0,-1,1,2,0
COC(=O)C1CCN(CC(=O)Nc2ccccc2Sc2ccccc2)CC1,35*,8,2,8,1
COC(=O)C1=CN(c2ccc(OC)cc2)C=C(C(=O)OC)C1c1cc(OC)c(OC)cc1OC,-3,3,-1,-7,1
SMILES,TRHR enhancer,D1 agonist,D1 antagonist,D1 potentiator,TRHR ag
Cc1cccc(S(=O)(=O)Nc2ccc(-n3c(C)nc4ccccc4c3=O)cc2)c1,23,3,0,-2,-1
COCCCNC(=O)c1cccn2c(=O)c3cc4ccccc4cc3nc12,7,16,6,-3,8
O=C(O)c1ccc(COc2ccccc2/C=C2\NC(=O)N(Cc3ccc(F)cc3)C2=O)cc1,-6,5,-33*,6,0
CC(=O)c1ccc(NC(=O)CN2CCN(S(=O)(=O)c3ccc4ccccc4c3)CC2)cc1,2,35*,-35*,·,1
CC(C)(C)C(=O)Nc1sc2c(c1C#N)CCN(Cc1ccccc1)C2,0,33*,3,6,11
O=C(CCc1nc2ccccc2c(=O)[nH]1)N1CCN(S(=O)(=O)c2cccc([N+](=O)[O-])c2)CC1,12,1,-2,-5,0
O=C(C1CCN(CCCc2ccccc2)CC1)N(CCc1ccccc1)Cc1ccccc1,0,26,-45*,-2,0
COc1ccc(N(CC(O)CN2CCOCC2)S(=O)(=O)c2ccc(C)cc2)cc1 (stereo unspecified),19,3,6,-4,1
CC(Sc1nccn1C)C(=O)Nc1ccc(C(N)=O)cc1 (stereo unspecified),31*,3,27,-5,0
O=C(Nc1cccc(Cl)c1)c1csc(-c2ccccc2)n1,5,13,3,-1,0
Cn1cc(CC(=O)NCCN2CCOCC2)c2ccccc21,-8,3,-32*,-9,0
CCOC(=O)N1CCN(C(=O)CSc2nc3c([nH]c4ccccc43)c(=O)n2CC)CC1,0,0,-36*,4,-1
CCC(=O)Nc1cc(-c2cccc(C)c2)nn1-c1ccccc1,6,0,9,0,0
O=C(C1=C(O)C(=O)N(CCN2CCOCC2)C1c1ccccn1)c1cccs1 (stereo unspecified),-2,5,4,2,1
CC1Cc2ccccc2N1CC(=O)N(C)c1c(N)n(Cc2ccccc2)c(=O)[nH]c1=O (stereo unspecified),-2,4,-8,-2,2
CC(C)Oc1ccc(CNC(=O)c2ccc3nc(Cc4ccccc4)oc3c2)cc1,1,33*,-1,-1,1
CCOC(=O)NN1C(=O)c2ccccc2NC1c1ccccn1 (stereo unspecified),-3,3,-30*,-3,0
COc1ccc(OC)c(N(CC(=O)NC2CC2)S(=O)(=O)c2ccc(C)cc2)c1,4,1,-15,1,0
Cc1ccccc1OCc1nnc(SCC(=O)O)n1-c1ccccc1,0,3,3,-2,0
Cc1ccc2c(c1)[nH]c1c(N3CCN(Cc4ccccc4)CC3)ncnc12,18,-1,-17,-1,0
Cc1c(C(=O)OC2CCCC2)[nH]c2c1C(=O)CC(c1ccc(C(C)(C)C)cc1)C2 (stereo unspecified),1,3,-31*,2,0
COc1ccc(C(=O)NCCNc2ccc([N+](=O)[O-])cc2)cc1,0,-3,·,-4,-2
COc1ccc(C(=O)Nc2nc3ccc(S(C)(=O)=O)cc3s2)cc1,-3,-1,-39*,-5,0
COc1ccc(CCn2c(N)cc(=O)[nH]c2=O)cc1OC,7,1,-48*,-7,0
COc1ccc(-c2csc(NC(=O)C3CCCCN3S(=O)(=O)c3ccccc3)n2)cc1 (stereo unspecified),1,2,-37*,-4,0
COc1ccc(C(=O)c2sc3nc(-c4ccc(OC)cc4)ccc3c2N)cc1,3,61*,-8,-6,13
CCC(=O)c1ccc(OCC(=O)N2CCN(C(=O)c3ccccc3)CC2)cc1,-3,-1,-14,-7,0
COc1cccc(OCCn2cc(C(C)=O)c3ccccc32)c1,-9,23,-32*,-1,0
